SW480 rerep = A quantitative high throughput screen for small molecules that induce DNA re-replication in SW480 colon adenocarcinoma cells | Potency, µM (highest dose often 46.1 µM), for inactives: at the highest dose re-replication activation, most hits filed as activators | SW480 DNA re-replication, Hoechst DNA content imaging, 48 h | 340,000 compounds, 1.8% hits | AID 624297, 2012; further: % of control where 0% means no effect; nearly all actives have a fitted effect of over 55% in size
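Cells (250 per well) received 23 nL compound or DMSO by pin tool and were kept 48 hr at 37 C, 5% CO2. Nuclei were then stained with Hoechst for 40 min and scanned for DNA content.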
MCF10A rerep = A quantitative high throughput screen for small molecules that induce DNA re-replication in MCF 10a normal breast cells; 350,000 compounds, 2.9% hits; MCF 10A DNA re-replication, Hoechst nuclear intensity, 48 h; Potency, µM (doses to about 46.1 µM), for the others: at the top dose activity, positive = re-replication, usual class: activators; further: % of control where 0% means no effect; nearly all actives have a fitted effect of over 50% in size
a7 integrin act = qHTS for Activators of Integrin-Mediated Alleviation for Muscular Dystrophy; AID 624291, 2012; 350,000 compounds, 0.064% hits; Potency, µM (doses to about 38.3 µM), inactives show top-dose activation, most hits filed as activators; alpha7betagal myoblasts, beta-gal FDG fluorescence, 48 h;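 further: 100% = response of the positive control SU9516; nearly all actives have a fitted effect of over 60% in size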
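Alpha7betagal+/- myoblasts (passage 13) were plated 16-24 hr, then exposed to compounds (1:260 dilution of DMSO stock) for 48 hours at 37C. After MPER lysis, β-galactosidase reporter activity was read as FDG fluorescence (ex 480/em 540) after 30 minutes.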
Mito fusion yeast = qHTS Assay for Small Molecule Inhibitors of Mitochondrial Division or Activators of Mitochondrial Fusion; S. cerevisiae fusion-defective mutant growth rescue, CellTiterGlo 48 h; Potency, µM (doses to about 46.1 µM), for inactives: at the top dose growth rescue (activation), usual class: activators; 320,000 compounds, 0.23% hits; AID 485298, 2010; further: % of control where 0% means no effect; nearly all actives have a fitted effect of over 45% in size
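Temperature-sensitive fusion-defective S. cerevisiae (e.g. fzo1-1, mgm1-5) were grown with compound in YPEG medium (3% ethanol, 3% glycerol) for 48 hours at 37C. Growth rescue was measured as viability by CellTiterGlo luminescence after 10 minutes at ambient.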
AT treatment = qHTS Assay for Identifying a Potential Treatment of Ataxia-Telangiectasia | F2112 A-T fibroblasts, KAP-1 phosphorylation AlphaLISA; neocarzinostatin DNA damage 30 min before lysis | Potency, µM (titrated, usually from 57.5 µM), for the others: at the highest dose activation, most hits filed as activators | 320,000 compounds, 0.19% hits | AID 485349, 2010; further: % of control where 0% means no effect; nearly all actives have a fitted effect of over 45% in size
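ATM-like activity read as KAP-1 phosphorylation via AlphaLISA donor/acceptor antibody pairs after lysis and 6 hr at 25C. Cells were ATM-null patient fibroblasts (F2112, hTERT), dosed 60 min, then exposed to the DSB inducer NCS for 30 min.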
The depositor's hits bear a star; ? = inconclusive; / = not tested or not shown; ! = not active in a repeat; [ ] = another dose, or the depositor's remark. Most compounds without a hit are left out; they make up all but 4.2% or so of the library. The call rests on the fitted dose curve; in most records, active means well fitted activation curve with a large enough effect; inconclusive means small, poorly fitted or top-dose-only effect; inactive means no such curve, though single readings can be large or run the other way. Potency means the concentration at half of the fitted maximal effect.

SMILES	SW480 rerep	MCF10A rerep	a7 integrin act	Mito fusion yeast	AT treatment
Cc1ccccc1Cn1ccc(NC(=O)c2cc3nc(-c4ccco4)cc(C(F)(F)F)n3n2)n1	?	8.2µM*	1%	1%	7%
CCOC(=O)C1CCCN(C(=O)c2ccc(Cn3c(=S)[nH]c4cc(C(=O)OC)ccc4c3=O)cc2)C1 (stereo not drawn)	?	16µM*	-17%	4%	1%
COc1ccc(CCn2c(SCCN3CCCCC3)nc3ccccc3c2=O)cc1OC	8%	5%	-58%	-8%	3%[11.5 µM]
COc1ccccc1OCC(=O)N(Cc1nc(-c2ccccc2)no1)C(C)C	?	2%	-15%	10%	8%
Brc1cccc(C2Nc3cccc4cccc(c34)N2)c1	3%	-16%	28%	-1%	7%
CC(C)(C)C1CCC(OCC(O)CN2CCCC2)CC1 (stereo not drawn)	-6%	7%	-10%	-2%	0%
O=C(NCC1(N2CCOCC2)CCCCC1)c1cccc(S(=O)(=O)N2CCc3ccccc3C2)c1	6%	15µM*	5%	0%	-7%
CN(C)CCNC(=O)Nc1ccc([N+](=O)[O-])cc1	-7%	1%	0%	8%	-1%
CCOC(=O)c1[nH]c(C)c(C(=O)NCc2ccc(C)cc2)c1C	17%	0%	10%	3%	7%
CCC1Oc2ccc(C)cc2N(Cc2cccc(C)c2)C1=O (stereo not drawn)	-4%	12µM*	-2%[7.66 µM]	-6%	?
CC12CCC(C(=O)N/N=C/c3ccc(O)cc3O)(OC1=O)C2(C)C (stereo not drawn)	4.6µM*	5%	-26%	2%	-9%
Cc1cc(C)n(-c2nnc(NCc3ccc(Cl)cc3)nn2)n1	12µM*	19%	-16%	-3%	0%
COc1cccc(Cn2ncc3c4sc(B(O)O)cc4n(C)c3c2=O)c1	/	/	/	0%	-11%
CSc1ncc(CN2CCc3c([nH]c4ccccc34)C2c2cccc(O)c2)cn1 (stereo not drawn)	4%	1%	12%	11%	-3%
CC(=O)N1CCc2c(sc(NC(=O)CCS(=O)(=O)c3ccccc3)c2C(N)=O)C1	21µM*	?	-22%	4%	-5%
O=C(CS(=O)Cc1ccccc1Cl)Nc1ccccc1Cl (stereo not drawn)	0%	4%	2%	-2%	-2%
C[C@@H]1C[C@H](O)c2cc(Cl)ccc2N1	-4%	6%	11%	2%	-1%
Nc1c(OS(=O)(=O)c2ccccc2)cccc1OS(=O)(=O)c1ccccc1	/	/	7%	/	/
FC(F)(F)c1nnc(-c2ccccc2)nc1Sc1ccccc1	?	5.2µM*	-13%	-4%	14%
Cc1cc(N2C(=O)C=CC2=O)c([N+](=O)[O-])cc1C	16µM*	18µM*	-69%	-1%	-5%
O=C(Nc1cc(Sc2ccccn2)cc([N+](=O)[O-])c1)c1cccc(F)c1	-3%	5%	-2%	18µM*	-3%
COc1nn(-c2ccccc2)c(=O)c(Cl)c1Cl	2.9µM*	3.7µM*	-61%	-15%	4%
Cc1cccc(NC(=O)CNC(=O)CSc2ncccn2)c1C	-8%	2%	6%	/	?
CCCc1nc2sc(C(=O)OCC)c(N)c2c2c1COC(C)(C)C2	23%	3.3µM*	18%	-1%	3%
CCCCCOc1ccc(NC(=O)Cn2c(-c3nonc3N)nc3ccccc32)cc1	/	/	/	-1%	/
SMILES	SW480 rerep	MCF10A rerep	a7 integrin act	Mito fusion yeast	AT treatment
CC(=O)C1C(=O)c2c(cccc2[N+](=O)[O-])C1=Nc1ccc(S(N)(=O)=O)cc1 (stereo not drawn)	-3%	5%	-15%	2%	-1%
COc1ccccc1C(=O)NC(=O)Nc1nc(-c2ccccc2)cc(C(F)(F)F)n1	?	17%	-2%	0%	18%
CCCCC(=O)NC(c1ccc(Cl)cc1Cl)c1ccc2cccnc2c1O (stereo not drawn)	1.2µM*	?	-21%	2%	-3%
COc1ccc(S(=O)(=O)NC(C)CCc2ccccc2)cc1 (stereo not drawn)	-5%	29%	12%	?	4%
Nc1c(C(=O)NC23CC4CC(CC(C4)C2)C3)sc2nc3c(c(C(F)(F)F)c12)CCC3	?	1.6µM*	-1%	-3%	1%
COc1cc2c(cc1NC(=O)CN(C)Cc1cccc(OC)c1OC)oc1ccccc12	?	7.3µM*	0%	?	12%
Cc1ccc2cc(/C=C/C(=O)c3ccco3)c(Cl)nc2c1	?	8.2µM*	-68%	-11%	35%
COC(=O)c1cc2c(ccn2-c2ccc(F)cc2)n1CC(=O)OC(C)C	-8%	16µM*	29%	12%	0%
Cc1ccc(CCC(=O)Nc2ccc(Br)cc2)o1	15µM*	?	-12%	1%	-1%
CCN(CC)CC#CCOC(=O)C(O)(c1ccccc1)C1CCCCC1 (stereo not drawn)	25%	?	/	23µM*!	24%
O=c1cc(-c2ccc(Cl)cc2)oc(=O)[nH]1	0%	0%	14%	3%	-5%
O=C(NCc1ccccn1)c1cccc(NS(=O)(=O)c2ccccc2)c1	-5%	0%	-1%	-4%	-2%
COC(=O)CCC(=O)NC(=S)Nc1sc(C)c(C)c1C(N)=O	?	1.2µM*	-5%	-4%	-1%
CCC(C(=O)Nc1cc(F)ccc1F)n1nc(C)c2c(C)n(-c3ccc(C)cc3)nc2c1=O (stereo not drawn)	-1%	16%	-18%	9%	-4%
Cn1cc([N+](=O)[O-])c(C(=O)Nc2nccs2)n1	?	4.6µM*	-55%	-2%	-2%
O=C(CSc1nc2sc3c(c2c(=O)[nH]1)CCCC3)Nc1ccccc1F	/	/	/	5%	/
COc1ccc(Cn2c(C3CCCCC3)nc3c(c(=O)c4ccccc4n3C)c2=O)cc1	-4%	-2%	0%	0%	8%
CCOC(=O)c1c(NC(=O)/C=C\C(=O)O)sc(C)c1-c1ccccc1	?	21µM*	-1%	4%	2%
Cc1ccc(SCc2c(C#N)c3ccccc3n2C)cc1	-7%	13%	7%	13%	3%
CCOC(OCC)c1cn(Cc2ccc(C(=O)c3ccccc3)cc2)nn1	127%	?	-31%	-5%	0%
C(=N\Nc1ccc2ccccc2n1)/c1ccc2c(c1)OCCO2	?	23µM*	37%	4%	6%
Cc1cc(-c2nc(C)c(C(=O)NN)s2)no1	?	18µM*	-11%	-4%	1%
COc1ccc(NC(=O)c2nc[nH]c2C(=O)N(C)CCO)cc1	/	/	13%	/	/
